This experiment concerns Plasmodium falciparum. Briefly: GSK_TCMDC: Inhibition of Plasmodium falciparum Dd2 in whole red blood cells, using parasite LDH activity as an index of growth. Test compounds present at 2uM. It counts as functional.
In turn, `CC[C@H](C)CNC(=O)c1cccc(-c2cccc(CNCC3CNCCCO3)c2)n1.O=C(O)C(F)(F)F` (stereo partly specified) returned an Inhibition of 54%.

The molecule `O=C(C=Cc1ccc(-c2ccccc2)cc1)N1CCC(CCN2CCC(c3c[nH]c4ccccc34)CC2)CC1` showed an Inhibition of 16%.

As to `CC(C)OC(=O)c1cccnc1SCC(=O)Nc1ccc(C(F)(F)F)cc1Cl`, the Inhibition is recorded as 88%.

`NCc1ccc(CNCc2ccc(-c3ccc(-c4nc5cc(C(F)(F)F)ccc5[nH]4)s3)cc2)cc1.O=C(O)C(F)(F)F`: the Inhibition is 92%.

As for `COc1ccc2nccc([C@@H](O)CN3CCC(NCC4COc5ccccc5O4)CC3)c2c1.O=C(O)C(=O)O` (stereo partly specified), the Inhibition worked out at 94%.

In turn, `CN1CCC(NC(=O)c2cc(Oc3ccc4c(c3)CCN4C(=O)Nc3cccc(C(F)(F)F)c3)ccn2)CC1.O=C(O)C(F)(F)F` had an Inhibition of 17%.

In the case of `Cn1nc(-c2ccc(S(=O)(=O)N3CCC(CCN4CCC(c5c[nH]c6ccccc56)CC4)CC3)s2)cc1C(F)(F)F`, the Inhibition came to 22%.

Consider `CN(C)CCc1coc2ccc(C(=O)Nc3ccc(-c4ccc(O)cc4)cc3)cc12`, for which the Inhibition was 40%.

Molecule `COc1cc(Nc2ccnc3ccc(C(F)(F)F)cc23)ccc1OCCCc1ccccc1` had an Inhibition of 51%.

As to `CC(C)C[C@@H](/C=N/N1CC(=O)NC1=O)NC(=O)[C@H](CC(C)C)NC(=O)c1ccc(OCCN2CCOCC2)cc1`, the Inhibition was determined as 79%.

On to `Cc1cc(N2CCC(NS(=O)(=O)c3ccccc3)CC2)nc(Nc2cccc(C#N)c2)n1.O=C(O)C(F)(F)F`, for which the Inhibition came to 29%.

`COc1ccc(Oc2ccc(-c3c(O)cc(C)nc3C)cc2)cc1` yielded an Inhibition of 88%.

For `Cl.O=C(NC1CCN(CC2(c3ccc(Cl)cc3)CCCCC2)CC1)c1cc[nH]n1`, the Inhibition was found to be 96%.

In the case of `CCn1c(-c2nonc2N)nc2cnc(Oc3cccc(NC(=O)c4ccc(OCCN5CCCC5)cc4)c3)cc21`, the Inhibition stood at 1%.

`O=C(CCCCCNC(=O)c1ccc(O)c(-c2ccc(Cl)c(Cl)c2)c1)NCCN1CCCCC1` gave an Inhibition of 1%.

`CN1CCC(Oc2ccc(CN3CC[C@H](NC(=O)c4ccc(Cl)c(Cl)c4)C3)c3ccccc23)C1.O=C(O)C(F)(F)F` (stereo partly specified): the Inhibition is on record as 82%.

`OC(COCc1ccc(-c2ccccc2)cc1)CN1CCCCC1` (stereo unspecified) registered an Inhibition of 75%.

With `O=C(Nc1ccc([N+](=O)[O-])cc1)c1nn(-c2ccccc2)cc1/N=C/c1cccc(O)c1`, the Inhibition came out at 37%.

`COc1cc(OC)cc(C(=O)N2CCOC(CCN3CCC(c4ccccc4)CC3)(c3ccc(Cl)c(Cl)c3)C2)c1` (stereo unspecified) yielded an Inhibition of 61%.

Turning to `Cc1cccc2nc(-c3ccc(-c4cccc(C(=O)NCCN5CCCC5)c4)s3)[nH]c12`, the Inhibition was 2%.

`CCOc1cc(C)ccc1N1CCN(CCN2CCC(NC(=O)c3ccc(-c4ccc(C#N)cc4)cc3)CC2)CC1` returned an Inhibition of 3%.

Take `COc1ccccc1N1CCN(CCCCNC(=O)c2ccc(NC(=O)c3cc(Cl)cc(Cl)c3)cc2)CC1`: the Inhibition worked out at 75%.

As for `Cl.O=C(Nc1ccc(C(=O)Nc2ccc(C3=NCCN3)cc2)cc1)Nc1ccc(C2=NCCN2)cc1`, the Inhibition was 95%.

`COc1ccc(-c2ccc3c(-c4cccc(S(C)(=O)=O)c4)cnc(N)c3c2)cc1`: the Inhibition turned out to be 12%.

Take `O=C(Cc1c[nH]cn1)Nc1cccc(-c2cccc(-c3nc4cc(F)ccc4[nH]3)c2)c1`: the Inhibition is reported as 97%.

For the molecule `CCCCCCn1c(Sc2ccc(C#N)c([N+](=O)[O-])c2)nnc1-c1cccs1`, the Inhibition turned out to be 60%.

`Cl.O=C(Oc1ccc(C2CNCCc3c2cc(OC(=O)c2ccc(O)cc2)c(OC(=O)c2ccc(O)cc2)c3Cl)cc1)c1ccc(O)cc1` (stereo unspecified) had an Inhibition of 60%.

Molecule `CCN1CCN(Cc2ccc(NC(=O)c3cc4ccc5cccnc5c4[nH]3)cc2)CC1` registered an Inhibition of 97%.

The molecule `CC(C)CN1CCCN(Cc2cccc(NC(=O)c3ccc(-c4ccccc4)cc3)c2)CC1.O=C(O)C(F)(F)F` gave an Inhibition of 24%.

Consider `COc1ccc2[nH]ccc(=NN=Cc3cccc(C)n3)c2c1`, for which the Inhibition is listed as 99%.

The molecule `CC(=O)c1ccccc1C(=O)N1CCOc2ccc(C(O)C(c3ccccc3)c3ccccc3)cc2C1` (stereo unspecified) registered an Inhibition of 98%.

`CC=CC1CCNC(C(O)c2ccnc3ccc(OC)cc23)C1` (stereo unspecified) gave an Inhibition of 1%.

On to `COc1cccc(-c2cccc(-c3ccc(NC(=O)c4ccc([N+](=O)[O-])o4)cc3)n2)c1`, for which the Inhibition is 94%.

As to `O=C(Nc1ccc(-c2cccc(-c3nc4cc(F)ccc4[nH]3)c2)cc1)Nc1ccc(F)c(F)c1F`, the Inhibition is recorded as 98%.

For `CCn1cc(CN2CCCC(C(=O)Nc3ccc(-c4nc5ccccc5[nH]4)cc3)C2)cn1` (stereo unspecified), the Inhibition is 26%.

As for `Cc1cc(NCC(c2ccccc2)c2ccccc2)nc(NCc2ccc(C(F)(F)F)cc2)n1`, the Inhibition was 79%.

These data come from ChEMBL document CHEMBL1157539, “Thousands of chemical starting points for antimalarial lead identification” (Nature, 2010).
